Here are results for five compounds from PubChem BioAssay.

Experiment [1] concerns PRMT1 (protein arginine N-methyltransferase 1). In words: small molecules binding arginine methyltransferase PRMT1 – biochemical, small-molecule microarray, 635 nm fluorescence, primary screen (AID 1088).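 Further: binding of Prmt1 protein to compounds spotted on small-molecule microarray slides.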 The following applies: higher = more signal.
Experiment [2] can be described thus: growth effects on S. cerevisiae YJM789 – YJM789 clinical isolate, OD600, 24 h, basal, primary screen (AID 1089).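 Further: growth of clinical yeast isolate S. cerevisiae YJM 789 seeded 1000 cells per well; test concentration not given here.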 The note with it: higher = more signal, called active from +8 up or from −8 down.
Experiment [3] in a line: S. pombe growth modifiers, basal conditions – strain 972, OD600, 24 h, no modulator, primary screen (AID 1090).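 Further: basal condition with compound alone and no growth modifier present; test concentration not given here.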 The following applies: S. pombe 972 growth, higher = more signal, called active from +8 up or from −8 down.
Experiment [4] is described as follows: budding yeast growth modifiers under rapamycin – strain BY4716, OD600, 96 h, primary screen (AID 1091). Further: test concentration not given here. The following applies: S. cerevisiae BY4716 + rapamycin, higher = more signal, called active from +8 up or from −8 down.
Experiment [5] has as its target Torsin-1A-interacting protein 2 (Homo sapiens) (UniProt Q8NFQ8). Put plainly: small molecules binding lysate-expressed LULL1 – cell lysate, human LULL1 lysate, 635/667 nm fluorescence, primary screen (AID 1092).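 Further: probe is lysate of COS7 cells overexpressing human LULL1; score merges per-feature 667 nm fluorescence with signal-to-noise.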 The note with it: small-molecule microarray, hLULL1 lysate binding, 635 nm fluorescence; higher = more signal.
Experiment [6] can be described thus: optical density change of DRC41 E. coli – strain DRC41, OD650, 24 h, E. coli filamentation project, primary screen (AID 1093).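 Further: MC1000 strain lacking acrAB efflux and sulA so SOS filamentation is blocked; test concentration not given here.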 The following applies: E. coli DRC41 growth, higher = more signal, called active from +8 up or from −8 down.
Experiment [7] can be described thus: probe aLefty2 binding to arrayed compounds – biochemical, biotinylated probe, 635/667 nm fluorescence, primary screen (AID 1094).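 Further: score merges spot fluorescence near 667 nm with spot signal-to-noise ratio.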 The note with it: small-molecule microarray, higher = more signal.
The test system of experiment [8] is Noggin (protein binding on small-molecule microarray). In words: small molecules binding Noggin protein – biochemical, 635/667 nm fluorescence, primary screen (AID 1095).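 Further: score merges 667 nm feature fluorescence with signal to noise over triplicate slides.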 The note with it: 635 nm fluorescence, higher = more signal.
For experiment [9], the target named is Neurogenic locus notch homolog protein 3 (Homo sapiens) (UniProt Q9UM47). Put plainly: small molecules binding NOTCH3 protein – biochemical, 635/667 nm fluorescence, primary screen (AID 1096). The note with it: small-molecule microarray, 635 nm fluorescence, higher = more signal.
The nature of experiment [10]: probe aEGFR binding to arrayed compounds – biochemical, biotinylated probe, 635/667 nm fluorescence, primary screen (AID 1097).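 Further: probe is a biotinylated anti-EGFR antibody binding compounds printed on slides; score combines fluorescence near 667 nm and signal to noise of each spot.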 The following applies: small-molecule microarray, higher = more signal.
Experiment [11] relates to Plasmodium falciparum Sir2 (PF13_0152, Sir2A). Put plainly: Plasmodium falciparum Sir2A binding compounds – biochemical, small-molecule microarray, 635 nm fluorescence, primary screen (AID 1098).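 Further: score merges spot fluorescence intensity with its signal-to-noise ratio.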 The note with it: fluorescence 635 nm, higher = more signal.
Experiment [12] in a line: probe aDKK1 binding to arrayed compounds – biochemical, biotinylated probe, 635/667 nm fluorescence, primary screen (AID 1099).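 Further: score merges 667nm spot fluorescence with signal to noise across triplicate slides; reference of the scale not given here.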 The note with it: small-molecule microarray, higher = more signal.
Experiment [13] in a line: probe aCHRDL2 binding to arrayed compounds – biochemical, biotinylated probe, 635/667 nm fluorescence, primary screen (AID 1100). The following applies: small-molecule microarray, higher = more signal.
The nature of experiment [14]: change in splice reporter luminescence, either direction, cell-based, HEK293, spliceosome inhibition project, primary screen (AID 1101).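 Further: HEK293 cells carrying a splicing-competent luciferase reporter gene; test concentration not given here.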 The following applies: HEK293 splicing luciferase reporter, 24 h, higher = more signal, called active from +8 up or from −8 down.
Experiment [15] concerns the target Fibroblast growth factor 10 (Homo sapiens) (UniProt O15520). In words: compounds binding fibroblast growth factor 10 – biochemical, small-molecule microarray, 635 nm fluorescence, primary screen (AID 1102). The note with it: FGF10 binding, fluorescence 635 nm, higher = more signal.
Experiment [16] relates to glycogen synthase kinase-3 (GSK3A per assay name; protocol says GSK3B). In words: compounds binding glycogen synthase kinase-3 – biochemical, small-molecule microarray, 635 nm fluorescence, GSK3A, primary screen (AID 1103). Further: the record names both GSK3A and GSK3B. The note with it: fluorescence 635 nm, higher = more signal.
The target of experiment [17] is Epidermal growth factor receptor (Homo sapiens) (UniProt P00533). Put plainly: compounds binding epidermal growth factor receptor – biochemical, small-molecule microarray, 635 nm fluorescence, primary screen (AID 1104).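 Further: score merges 667 nm emission intensity with spot signal to noise over triplicate slides.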 The following applies: EGFR binding, higher = more signal.
Experiment [18] deals with Follistatin-related protein 3 (Homo sapiens) (UniProt O95633). Put plainly: compounds binding follistatin-related protein 3 – biochemical, small-molecule microarray, 635 nm fluorescence, primary screen (AID 1105).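 Further: score merges emission near 667 nm and signal to noise per printed spot across three slides.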 The note with it: FSTL3 binding, higher = more signal.
The target in experiment [19] is Dickkopf-related protein 1 (Homo sapiens) (UniProt O94907). Put plainly: small molecules binding DKK1 protein – biochemical, small-molecule microarray, 635 nm fluorescence scan, primary screen (AID 1106).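 Further: score merges emission near 667 nm with signal to noise over three replicate slides.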 The note with it: higher = more signal.
In experiment [20] the test system is Inhibin beta A chain (activin A). Put plainly: small molecules binding activin A – biochemical, small-molecule microarray, 635 nm fluorescence scan, primary screen (AID 1107).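 Further: mouse activin A protein probed at 4.33 µg/mL on printed slides; score merges bound-protein fluorescence near 667 nm with spot signal-to-noise.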 The following applies: INHBA, higher = more signal.

Calls of active or inactive are those of the source.

Sequence of Torsin-1A-interacting protein 2 (Homo sapiens) (Q8NFQ8 whole entry, looked up): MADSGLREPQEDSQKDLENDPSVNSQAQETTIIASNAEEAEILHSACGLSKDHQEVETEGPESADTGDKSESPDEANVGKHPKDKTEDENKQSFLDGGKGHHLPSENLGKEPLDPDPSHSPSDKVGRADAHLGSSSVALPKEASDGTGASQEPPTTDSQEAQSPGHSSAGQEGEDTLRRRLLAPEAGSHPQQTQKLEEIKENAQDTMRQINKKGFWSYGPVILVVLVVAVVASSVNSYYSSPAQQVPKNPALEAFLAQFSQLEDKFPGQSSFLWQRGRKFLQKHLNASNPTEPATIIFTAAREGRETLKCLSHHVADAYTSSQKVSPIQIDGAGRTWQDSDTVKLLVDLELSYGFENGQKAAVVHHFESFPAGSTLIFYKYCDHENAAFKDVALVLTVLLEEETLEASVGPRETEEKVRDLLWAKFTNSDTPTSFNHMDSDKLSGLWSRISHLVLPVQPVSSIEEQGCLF
Sequence of Follistatin-related protein 3 (Homo sapiens) (O95633 whole entry, looked up): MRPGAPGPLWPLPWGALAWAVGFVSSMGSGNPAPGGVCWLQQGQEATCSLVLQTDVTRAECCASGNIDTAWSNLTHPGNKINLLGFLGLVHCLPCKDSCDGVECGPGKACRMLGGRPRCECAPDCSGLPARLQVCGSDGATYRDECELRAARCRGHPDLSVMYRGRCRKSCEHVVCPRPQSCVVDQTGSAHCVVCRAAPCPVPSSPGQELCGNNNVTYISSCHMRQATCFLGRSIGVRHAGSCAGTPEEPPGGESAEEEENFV
Sequence of Fibroblast growth factor 10 (Homo sapiens) (O15520 whole entry, looked up): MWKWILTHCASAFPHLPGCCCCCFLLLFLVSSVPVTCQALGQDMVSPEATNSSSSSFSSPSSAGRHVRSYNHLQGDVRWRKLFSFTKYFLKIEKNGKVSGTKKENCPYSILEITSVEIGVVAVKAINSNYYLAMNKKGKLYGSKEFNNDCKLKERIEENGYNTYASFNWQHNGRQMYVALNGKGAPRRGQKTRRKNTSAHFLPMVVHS
Sequence of Dickkopf-related protein 1 (Homo sapiens) (O94907 whole entry, looked up): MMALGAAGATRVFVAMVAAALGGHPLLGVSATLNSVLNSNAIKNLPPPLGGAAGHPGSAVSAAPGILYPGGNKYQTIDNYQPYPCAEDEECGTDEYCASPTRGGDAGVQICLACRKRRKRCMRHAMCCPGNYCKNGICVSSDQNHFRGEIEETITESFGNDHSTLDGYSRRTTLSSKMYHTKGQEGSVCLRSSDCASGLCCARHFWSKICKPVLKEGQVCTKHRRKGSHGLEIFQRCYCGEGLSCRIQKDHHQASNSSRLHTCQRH
Sequence of Epidermal growth factor receptor (Homo sapiens) (P00533 whole entry, looked up): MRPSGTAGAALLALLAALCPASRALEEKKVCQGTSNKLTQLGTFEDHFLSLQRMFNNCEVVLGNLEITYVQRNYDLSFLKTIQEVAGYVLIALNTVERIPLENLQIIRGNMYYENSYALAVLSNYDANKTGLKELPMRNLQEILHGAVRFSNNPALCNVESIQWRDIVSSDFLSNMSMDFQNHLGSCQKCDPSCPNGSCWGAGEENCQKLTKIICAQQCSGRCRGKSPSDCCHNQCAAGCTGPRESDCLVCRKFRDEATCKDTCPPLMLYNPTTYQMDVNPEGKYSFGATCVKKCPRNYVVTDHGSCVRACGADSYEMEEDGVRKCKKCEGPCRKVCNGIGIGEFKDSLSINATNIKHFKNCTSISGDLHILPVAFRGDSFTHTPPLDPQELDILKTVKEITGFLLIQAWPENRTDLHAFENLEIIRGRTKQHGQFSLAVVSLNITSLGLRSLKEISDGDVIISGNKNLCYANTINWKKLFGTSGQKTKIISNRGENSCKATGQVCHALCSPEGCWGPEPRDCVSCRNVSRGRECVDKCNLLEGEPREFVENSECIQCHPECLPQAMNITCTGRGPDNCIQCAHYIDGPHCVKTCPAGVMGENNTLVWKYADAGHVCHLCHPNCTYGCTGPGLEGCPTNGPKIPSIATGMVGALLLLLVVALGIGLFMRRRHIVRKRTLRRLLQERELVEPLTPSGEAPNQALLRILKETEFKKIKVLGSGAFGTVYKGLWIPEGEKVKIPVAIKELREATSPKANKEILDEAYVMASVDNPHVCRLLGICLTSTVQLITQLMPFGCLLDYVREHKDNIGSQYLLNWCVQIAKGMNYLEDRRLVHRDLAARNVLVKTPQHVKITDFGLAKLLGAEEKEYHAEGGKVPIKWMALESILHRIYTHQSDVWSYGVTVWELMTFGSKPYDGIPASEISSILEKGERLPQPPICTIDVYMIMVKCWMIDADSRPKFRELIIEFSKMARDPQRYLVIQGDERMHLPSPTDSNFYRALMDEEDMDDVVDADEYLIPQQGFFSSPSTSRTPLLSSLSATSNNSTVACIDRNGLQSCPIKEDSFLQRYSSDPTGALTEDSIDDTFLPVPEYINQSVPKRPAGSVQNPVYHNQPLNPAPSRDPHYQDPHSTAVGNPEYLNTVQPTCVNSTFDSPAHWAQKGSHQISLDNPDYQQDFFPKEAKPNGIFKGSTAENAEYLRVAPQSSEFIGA
Sequence of Neurogenic locus notch homolog protein 3 (Homo sapiens) (Q9UM47 whole entry, looked up): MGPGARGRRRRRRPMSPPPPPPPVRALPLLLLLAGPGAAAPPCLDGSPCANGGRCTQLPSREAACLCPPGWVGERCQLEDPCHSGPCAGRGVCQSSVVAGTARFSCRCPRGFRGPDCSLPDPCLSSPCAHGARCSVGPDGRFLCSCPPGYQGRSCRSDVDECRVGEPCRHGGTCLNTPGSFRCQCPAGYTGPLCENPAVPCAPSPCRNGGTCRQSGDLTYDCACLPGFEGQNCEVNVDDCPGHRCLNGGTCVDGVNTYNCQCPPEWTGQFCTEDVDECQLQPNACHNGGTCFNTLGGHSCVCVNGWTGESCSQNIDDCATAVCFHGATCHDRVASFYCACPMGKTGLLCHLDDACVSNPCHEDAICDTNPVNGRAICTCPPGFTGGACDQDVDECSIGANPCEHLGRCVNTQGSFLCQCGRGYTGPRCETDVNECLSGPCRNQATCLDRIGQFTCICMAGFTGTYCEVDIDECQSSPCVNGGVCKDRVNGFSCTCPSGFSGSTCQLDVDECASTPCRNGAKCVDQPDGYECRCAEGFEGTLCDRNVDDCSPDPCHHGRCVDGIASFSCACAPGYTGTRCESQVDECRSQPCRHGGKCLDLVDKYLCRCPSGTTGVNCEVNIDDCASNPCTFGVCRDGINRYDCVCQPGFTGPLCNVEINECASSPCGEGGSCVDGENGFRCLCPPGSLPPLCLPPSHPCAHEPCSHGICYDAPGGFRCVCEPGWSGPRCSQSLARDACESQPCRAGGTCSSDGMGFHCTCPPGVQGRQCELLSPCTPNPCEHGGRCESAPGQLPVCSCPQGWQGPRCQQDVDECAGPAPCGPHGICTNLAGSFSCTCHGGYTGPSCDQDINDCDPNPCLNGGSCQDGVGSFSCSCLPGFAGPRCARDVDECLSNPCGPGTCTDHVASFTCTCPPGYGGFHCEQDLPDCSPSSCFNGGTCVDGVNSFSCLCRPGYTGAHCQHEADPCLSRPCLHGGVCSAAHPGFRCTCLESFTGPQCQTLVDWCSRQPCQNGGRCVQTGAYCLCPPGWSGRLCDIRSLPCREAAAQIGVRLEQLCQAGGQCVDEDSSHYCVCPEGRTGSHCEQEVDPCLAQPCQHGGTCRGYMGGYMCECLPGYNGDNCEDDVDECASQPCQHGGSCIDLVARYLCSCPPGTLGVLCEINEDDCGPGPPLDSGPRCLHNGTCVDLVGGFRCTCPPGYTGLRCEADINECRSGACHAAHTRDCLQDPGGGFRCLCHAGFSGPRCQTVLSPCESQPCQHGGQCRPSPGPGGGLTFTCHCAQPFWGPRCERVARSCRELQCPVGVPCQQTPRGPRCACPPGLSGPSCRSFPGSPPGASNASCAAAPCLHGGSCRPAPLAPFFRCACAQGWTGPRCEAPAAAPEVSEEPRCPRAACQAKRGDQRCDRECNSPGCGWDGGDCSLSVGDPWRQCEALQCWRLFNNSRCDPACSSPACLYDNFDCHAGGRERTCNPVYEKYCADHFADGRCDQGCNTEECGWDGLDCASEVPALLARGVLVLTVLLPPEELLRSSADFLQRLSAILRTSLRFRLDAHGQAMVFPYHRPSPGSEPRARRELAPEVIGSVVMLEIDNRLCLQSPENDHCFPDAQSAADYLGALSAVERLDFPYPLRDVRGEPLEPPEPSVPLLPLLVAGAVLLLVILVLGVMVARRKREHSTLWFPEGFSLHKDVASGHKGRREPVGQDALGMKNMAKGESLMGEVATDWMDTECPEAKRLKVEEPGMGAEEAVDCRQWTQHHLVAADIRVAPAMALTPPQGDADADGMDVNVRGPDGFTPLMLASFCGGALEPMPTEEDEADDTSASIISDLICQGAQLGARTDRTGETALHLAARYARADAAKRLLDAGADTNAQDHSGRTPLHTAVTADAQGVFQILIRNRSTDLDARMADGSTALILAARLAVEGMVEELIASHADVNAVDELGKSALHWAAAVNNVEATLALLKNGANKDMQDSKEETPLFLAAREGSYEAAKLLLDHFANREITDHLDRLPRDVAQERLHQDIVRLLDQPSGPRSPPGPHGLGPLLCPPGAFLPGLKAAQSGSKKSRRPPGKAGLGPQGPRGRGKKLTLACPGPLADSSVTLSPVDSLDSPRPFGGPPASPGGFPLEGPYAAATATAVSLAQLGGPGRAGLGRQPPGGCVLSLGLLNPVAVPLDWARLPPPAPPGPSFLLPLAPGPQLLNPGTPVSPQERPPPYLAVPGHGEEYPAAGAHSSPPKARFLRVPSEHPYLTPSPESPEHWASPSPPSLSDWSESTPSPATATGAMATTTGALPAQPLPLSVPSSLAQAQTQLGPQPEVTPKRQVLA

Turning to `COC(=O)[C@@H]1CC[C@H](C)[C@@H](c2ccc(Br)cc2)N1C[C@@H](O)CN=[N+]=[N-]`, the composite z-score in experiment [1] was 0.382; in experiment [5], 0.147; in [7], -0.0412; in experiment [8], 0.162; in [9] it was 0.0511; in [10] it was -0.0902. The composite z-score in [11] is 0.0292; in experiment [12] it was -0.0196; in [13], -0.304; in experiment [15], 0.189; in experiment [16], 0.078; in experiment [17], 0.532. Also, the composite z-score is 0.0985 in experiment [18], 0.356 in [19] and -0.28 in [20]. In addition, the z-score in experiment [2] was -1.44 (inactive); in experiment [3], -10.1 (active); in [4], -0.243 (inactive); in experiment [6], 0.323 (inactive); in [14], -1.34 (inactive).
For `CC(CCC(=O)OC[C@H]1O[C@H](C#Cc2ccccc2)C=C[C@@H]1Oc1ccc(C)cc1)=NO[C@@H](C)c1cc(-c2c(C)cc(C)cc2C)no1`, the composite z-score in experiment [1] was -0.187; in [5] it was 0.226; in experiment [7], -0.328; in experiment [8], -0.199; in experiment [9], -1.12; in [10], -0.296. Further, the composite z-score in [11] was 0.199; in experiment [12] it was -0.293; in experiment [13], -0.0256; in experiment [15], -1.43; in experiment [16], -1.48; in experiment [17], -0.983. The composite z-score in experiment [18] is -1.27; in experiment [19] it was -0.465; in experiment [20], 0.486. In addition, the z-score in experiment [2] was 0.914 (inactive); in [3] it was 0.811 (inactive); in experiment [4], 0.361 (inactive); in experiment [6], -0.318 (inactive); in experiment [14] it was 0.0536 (inactive).
`C[C@@H](c1ccccc1)N1C(=O)[C@H]2[C@H]3[C@H](O)[C@H](O)CC(=NOCc4ccccc4)[C@@H]3CC[C@H]2C1=O`: the composite z-score in [1] was -0.246; in experiment [5], 0.379; in experiment [7] it was 0.408; in [8], -0.29; in experiment [9] it was -0.551; in experiment [10], -0.203. The composite z-score in experiment [11] was -0.139; in [12], 1.19; in experiment [13] it was 1.31; in experiment [15] it was -0.222; in experiment [16] it was -0.187; in experiment [17] it was -0.169. In addition, the composite z-score in experiment [18] is -0.909; in experiment [19], -1; in [20], 0.549. Further, the z-score in [2] is 0.855 (inactive); in [3], -0.293 (inactive); in experiment [4], 0.512 (inactive); in experiment [6], -0.125 (inactive); in experiment [14], 0.36 (inactive).
As to `O=C1[C@H]2[C@H]3[C@H](O)[C@H](O)CC(=NO[C@@H]4O[C@H](CO)[C@@H](O)[C@H](O)[C@H]4O)[C@@H]3CC[C@H]2C(=O)N1C[C@@H]1CCCO1`, the composite z-score in experiment [1] was 1.08; in [5] it was 1.21; in [7], -0.0683; in experiment [8], -0.287; in experiment [9], 0.979; in [10] it was 0.0934. Also, the composite z-score was 0.355 in experiment [11]; -0.29 in [12]; -0.565 in experiment [13]; 0.784 in experiment [15]; 0.839 in [16]; 0.448 in experiment [17]. In addition, the results for the composite z-score in [18], in experiment [19] and in experiment [20] were 0.738, 0.35 and -0.808, respectively. In addition, the z-score in experiment [2] was 0.57 (inactive); in experiment [3], -0.0413 (inactive); in [4], -0.0603 (inactive); in experiment [6], 0.415 (inactive); in experiment [14], -1.45 (inactive).
For `CCN1C(=O)[C@H]2[C@H]3[C@H](O)[C@H](O)CC(=NNC(=O)OCc4ccccc4)[C@@H]3CC[C@H]2C1=O`, the composite z-score is -0.738 in experiment [1]; 0.614 in experiment [5]; -0.044 in [7]; -0.0412 in [8]; -0.0028 in experiment [9]; -0.118 in experiment [10]. Moreover, the composite z-score in experiment [11] was -0.16; in experiment [12], 0.118; in experiment [13], 0.78; in [15] it was -0.163; in experiment [16], -0.612; in experiment [17], -0.241. The composite z-score in experiment [18] was -0.0709; in [19], 0.131; in experiment [20], -0.291. Also, the z-score was -0.0309 (inactive) in experiment [2]; -0.277 (inactive) in experiment [3]; -0.133 (inactive) in experiment [4]; 0.801 (inactive) in experiment [6]; -0.176 (inactive) in experiment [14].
